# According to ChEMBL document CHEMBL3433997, “St. Jude Leishmania screening dataset” (2016):
# Biological target: Solute carrier family 2, facilitated glucose transporter member 1 (Homo sapiens) (UniProt P11166)
# Assay: ST_JUDE_LEISH: Cytotoxicity at 2uM final concentration against transgenic Leishmania Mexicana promastigotes LmGLUT1 that are glucose transport deficient and complemented with the human glucose transporter GLUT1. Activity is measured by DNA content using SYBR green in vitro
# Type: functional
# Chain of Solute carrier family 2, facilitated glucose transporter member 1 (Homo sapiens) (P11166 whole entry): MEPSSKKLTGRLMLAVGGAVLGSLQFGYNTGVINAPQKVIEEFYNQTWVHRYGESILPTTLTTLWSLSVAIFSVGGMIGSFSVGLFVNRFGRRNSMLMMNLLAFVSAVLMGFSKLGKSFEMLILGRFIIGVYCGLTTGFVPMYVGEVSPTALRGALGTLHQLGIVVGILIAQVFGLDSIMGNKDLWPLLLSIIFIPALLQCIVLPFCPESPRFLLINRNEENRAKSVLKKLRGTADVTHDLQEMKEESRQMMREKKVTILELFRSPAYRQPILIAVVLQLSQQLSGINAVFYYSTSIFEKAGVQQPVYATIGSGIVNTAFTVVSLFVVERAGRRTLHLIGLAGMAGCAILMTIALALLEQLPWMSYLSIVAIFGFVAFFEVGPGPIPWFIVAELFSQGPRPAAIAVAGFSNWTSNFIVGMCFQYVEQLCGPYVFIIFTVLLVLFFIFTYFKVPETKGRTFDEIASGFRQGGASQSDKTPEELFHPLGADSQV
row,SMILES,inhibition [%]
1,CCN1CCN(C(=O)NC(C(=O)N2CCCC(COc3ccc(Cc4ccccc4)cc3)C2)c2cccs2)C(=O)C1=O (stereo not drawn),3.59
2,O=C(NC(CCCN1CCC2(CC1)OCc1ccccc12)c1ccc(Cl)c(Cl)c1)c1cc(C(F)(F)F)cc(C(F)(F)F)c1 (stereo not drawn),1.7
3,NS(=O)(=O)c1ccc(CNC(=O)c2cnc3c(O)cccc3c2Nc2cccc(NC(=O)c3ccc(Cl)c(Cl)c3)c2)cc1,5.22
4,CC(C)C(C(=O)Nc1ccc2c(c1)OCO2)c1ccc(Cl)cc1 (stereo not drawn),3.38
5,O=C(O)C1Cc2c([nH]c3ccccc23)C(c2ccc(Cl)cc2Cl)N1 (stereo not drawn),3.99
6,O=C(Nc1cccc(CN2CCCN(CC3CC3)CC2)c1)c1ccc(Cl)c(Cl)c1,10.8
7,COc1cccc(C(=O)N2CCN(Cc3cccc(NC(=O)c4cccs4)c3)CC2)c1,2.14
8,O=C(NCc1cccs1)[C@H](Cc1ccccc1)Nc1ccnc(NCC2CCCCC2)n1,11.9
9,O=C(Nc1ccc(I)cc1)N1CCc2sccc2C1CN1CCCCC1 (stereo not drawn),12.2
10,COc1ccc(N2C(=O)C3C(C2=O)C2(C)c4ccccc4C3(C)c3ccccc32)c([N+](=O)[O-])c1 (stereo not drawn),9.9
11,COc1ccc(-c2ccc(NC(=O)c3ccc(C#N)cc3)cc2)cc1CN1CCC(O)CC1,-0.1
12,COCn1ncc2cc(-c3cccc(NC(=O)c4csc(NC(C)=O)n4)c3)ccc21,3.31
13,c1cc(C2=NC3CCCCC3N2)ccc1OCCCOc1ccc(C2=NC3CCCCC3N2)cc1 (stereo not drawn),7.04
14,O=C(Cn1c(SCc2cccc(F)c2F)cc(=O)c2ccccc21)N(CCc1c[nH]cn1)Cc1ccc(-c2ccc(C(F)(F)F)cc2)cc1,4.17
15,CC(C)(C)c1cc(C(=O)N2CCN(c3cnccn3)CC2)n(Cc2ccccc2)n1,4.57
16,Cc1ccccc1/N=C1\NC(=S)N(c2cccc(C(F)(F)F)c2)C12CCC(C(C)(C)C)CC2 (stereo not drawn),2.78
17,O=C(NCCCCN1CCC(c2ccc3c(c2OCC(O)c2ccc(Cl)cc2)CCCC3)CC1)c1ccc(-c2ccc(C(F)(F)F)cc2)cc1 (stereo not drawn),0.65
18,COc1cc(Cc2cnc3nc(N)nc(N)c3c2C)cc(OC)c1OC,1.29
19,CC(C)Nc1cc(C(=O)N[C@@H](Cc2ccccc2)[C@H](O)CNC(C)(C)c2cccc(C(F)(F)F)c2)cc(N2CCCCS2(=O)=O)c1,1.42
20,Nc1nc(Cc2ccc(Cl)cc2)nc(Cc2ccc(Cl)cc2)n1,-3.43

row,SMILES,inhibition [%]
1,CN(C)CC(=O)Nc1ccc(-c2ccc3ccnc(N)c3c2)cc1,13.7
2,COc1ccc2c(c1)CC(NCc1ccc(-c3ccc4nc[nH]c4c3)cc1)C2 (stereo not drawn),4.22
3,Cc1cc(O)c2c3c1C(=O)C=C1C3c3c(c(O)cc(O)c3C(=O)C1(C)C)C2=O (stereo not drawn),-4.69
4,O=C(c1cncc(-c2ccccc2)c1)N(Cc1cncn1Cc1ccccc1F)CC1CC1,0.88
5,CC(=O)Nc1nc(C(=O)Nc2ccc(-c3cccc(-c4nc5ccccc5[nH]4)c3)cc2)cs1,1.93
6,CC(=O)c1ccc2c(c1)CCN(CCC1CCC(NC(=O)c3cc4ccccc4[nH]3)CC1)CC2 (stereo not drawn),2.67
7,O=S(=O)(c1c(Cl)cc(Cl)cc1Cl)N1CCCCC(c2ccc(C(F)(F)F)cc2)=N1,5.69
8,Cn1nc(-c2cccc(CNCc3ccccc3)c2)c2cnc(NC3CCCC3)nc21,-0.97
9,O=S(=O)(c1ccc(OCc2ccc(Cl)cc2)cc1)c1cc2c(cc1OCc1ccccc1)CCN(CC1CC1)CC2,0.01
10,CCCN(CCC)C(=O)c1cc(C(=O)N[C@@H](Cc2ccccc2)[C@H](O)CNC(C)(C)c2cccc(C(F)(F)F)c2)cc(N2CCCCS2(=O)=O)c1,-1.43
11,c1ccc(CCNc2ccnc(Nc3ccc4[nH]nnc4c3)n2)cc1,14.1
12,CC(=O)Nc1ccc(CN(Cc2ccc(OC(C)(C)C)cc2)Cc2ccc3c(c2)OCCO3)cc1,7.25
13,COC[C@H]1CCCN1Cc1ccc(-c2ccc(-c3nc4ccccc4[nH]3)s2)cc1,2.15
14,CCc1cc(NCc2ccncc2)nc(Nc2ccc(F)cc2)n1,14.4
15,N#Cc1c(N2CCCCCC2)nc(N)c2c(N)nc3c(c12)CC(=O)N3c1ccc(F)cc1,2.61
16,O=C(/C=C/c1cccc(Cl)c1)N1CCC(C(O)CN2CCC3(CC2)CN(C(=O)/C=C/c2cccc(Cl)c2)c2ccccc23)CC1 (stereo not drawn),0.54
17,OC1(c2ccccc2)CCN(Cc2cccc(-c3c[nH]c4nc(NC5CCCC5)ncc34)c2)C1 (stereo not drawn),3.82
18,COc1ccc(C)c(Nc2ccnc(Nc3cccc(-c4nc5ccccc5[nH]4)c3)n2)c1,3.82
19,O=C(Nc1ccc(Cl)cc1)Nc1cccc(-c2ccc(-c3nc4cc(F)ccc4[nH]3)cc2)c1,6.12

# Biological target: Hexose transporter 1 (Plasmodium falciparum) (UniProt O97467)
# Assay: ST_JUDE_LEISH: Cytotoxicity at 2uM final concentration against transgenic Leishmania Mexicana promastigotes LmPfHT that are glucose transport deficient and complemented with the Plasmodium falciparum hexose transporter. Activity is measured by DNA content using SYBR green in vitro
# Type: functional
row,SMILES,inhibition [%]
1,CCN1CCN(C(=O)NC(C(=O)N2CCCC(COc3ccc(Cc4ccccc4)cc3)C2)c2cccs2)C(=O)C1=O (stereo not drawn),3.3
2,O=C(NC(CCCN1CCC2(CC1)OCc1ccccc12)c1ccc(Cl)c(Cl)c1)c1cc(C(F)(F)F)cc(C(F)(F)F)c1 (stereo not drawn),0.26
3,NS(=O)(=O)c1ccc(CNC(=O)c2cnc3c(O)cccc3c2Nc2cccc(NC(=O)c3ccc(Cl)c(Cl)c3)c2)cc1,5.59
4,CC(C)C(C(=O)Nc1ccc2c(c1)OCO2)c1ccc(Cl)cc1 (stereo not drawn),2.76
5,O=C(O)C1Cc2c([nH]c3ccccc23)C(c2ccc(Cl)cc2Cl)N1 (stereo not drawn),2.22
6,O=C(Nc1cccc(CN2CCCN(CC3CC3)CC2)c1)c1ccc(Cl)c(Cl)c1,10.2
7,COc1cccc(C(=O)N2CCN(Cc3cccc(NC(=O)c4cccs4)c3)CC2)c1,2.18
8,O=C(NCc1cccs1)[C@H](Cc1ccccc1)Nc1ccnc(NCC2CCCCC2)n1,10.5
9,O=C(Nc1ccc(I)cc1)N1CCc2sccc2C1CN1CCCCC1 (stereo not drawn),9.79
10,COc1ccc(N2C(=O)C3C(C2=O)C2(C)c4ccccc4C3(C)c3ccccc32)c([N+](=O)[O-])c1 (stereo not drawn),8.14
11,COc1ccc(-c2ccc(NC(=O)c3ccc(C#N)cc3)cc2)cc1CN1CCC(O)CC1,-0.59
12,COCn1ncc2cc(-c3cccc(NC(=O)c4csc(NC(C)=O)n4)c3)ccc21,1.44
13,c1cc(C2=NC3CCCCC3N2)ccc1OCCCOc1ccc(C2=NC3CCCCC3N2)cc1 (stereo not drawn),6.74
14,O=C(Cn1c(SCc2cccc(F)c2F)cc(=O)c2ccccc21)N(CCc1c[nH]cn1)Cc1ccc(-c2ccc(C(F)(F)F)cc2)cc1,5.15
15,CC(C)(C)c1cc(C(=O)N2CCN(c3cnccn3)CC2)n(Cc2ccccc2)n1,4.68
16,Cc1ccccc1/N=C1\NC(=S)N(c2cccc(C(F)(F)F)c2)C12CCC(C(C)(C)C)CC2 (stereo not drawn),2.68
17,O=C(NCCCCN1CCC(c2ccc3c(c2OCC(O)c2ccc(Cl)cc2)CCCC3)CC1)c1ccc(-c2ccc(C(F)(F)F)cc2)cc1 (stereo not drawn),1.49
18,COc1cc(Cc2cnc3nc(N)nc(N)c3c2C)cc(OC)c1OC,1.49
19,CC(C)Nc1cc(C(=O)N[C@@H](Cc2ccccc2)[C@H](O)CNC(C)(C)c2cccc(C(F)(F)F)c2)cc(N2CCCCS2(=O)=O)c1,2.46
20,Nc1nc(Cc2ccc(Cl)cc2)nc(Cc2ccc(Cl)cc2)n1,-1.17

row,SMILES,inhibition [%]
1,CN(C)CC(=O)Nc1ccc(-c2ccc3ccnc(N)c3c2)cc1,24.3
2,COc1ccc2c(c1)CC(NCc1ccc(-c3ccc4nc[nH]c4c3)cc1)C2 (stereo not drawn),2.21
3,Cc1cc(O)c2c3c1C(=O)C=C1C3c3c(c(O)cc(O)c3C(=O)C1(C)C)C2=O (stereo not drawn),-5.26
4,O=C(c1cncc(-c2ccccc2)c1)N(Cc1cncn1Cc1ccccc1F)CC1CC1,0.96
5,CC(=O)Nc1nc(C(=O)Nc2ccc(-c3cccc(-c4nc5ccccc5[nH]4)c3)cc2)cs1,2.85
6,CC(=O)c1ccc2c(c1)CCN(CCC1CCC(NC(=O)c3cc4ccccc4[nH]3)CC1)CC2 (stereo not drawn),-0.31
7,O=S(=O)(c1c(Cl)cc(Cl)cc1Cl)N1CCCCC(c2ccc(C(F)(F)F)cc2)=N1,8.89
8,Cn1nc(-c2cccc(CNCc3ccccc3)c2)c2cnc(NC3CCCC3)nc21,0
9,O=S(=O)(c1ccc(OCc2ccc(Cl)cc2)cc1)c1cc2c(cc1OCc1ccccc1)CCN(CC1CC1)CC2,-1.17
10,CCCN(CCC)C(=O)c1cc(C(=O)N[C@@H](Cc2ccccc2)[C@H](O)CNC(C)(C)c2cccc(C(F)(F)F)c2)cc(N2CCCCS2(=O)=O)c1,4.18
11,c1ccc(CCNc2ccnc(Nc3ccc4[nH]nnc4c3)n2)cc1,13.9
12,CC(=O)Nc1ccc(CN(Cc2ccc(OC(C)(C)C)cc2)Cc2ccc3c(c2)OCCO3)cc1,3.27
13,COC[C@H]1CCCN1Cc1ccc(-c2ccc(-c3nc4ccccc4[nH]3)s2)cc1,1.84
14,CCc1cc(NCc2ccncc2)nc(Nc2ccc(F)cc2)n1,6.44
15,N#Cc1c(N2CCCCCC2)nc(N)c2c(N)nc3c(c12)CC(=O)N3c1ccc(F)cc1,1.65
16,O=C(/C=C/c1cccc(Cl)c1)N1CCC(C(O)CN2CCC3(CC2)CN(C(=O)/C=C/c2cccc(Cl)c2)c2ccccc23)CC1 (stereo not drawn),1.87
17,OC1(c2ccccc2)CCN(Cc2cccc(-c3c[nH]c4nc(NC5CCCC5)ncc34)c2)C1 (stereo not drawn),3.3
18,COc1ccc(C)c(Nc2ccnc(Nc3cccc(-c4nc5ccccc5[nH]4)c3)n2)c1,1.79
19,O=C(Nc1ccc(Cl)cc1)Nc1cccc(-c2ccc(-c3nc4cc(F)ccc4[nH]3)cc2)c1,1.78
